# In the library only some 0.81% were active in any assay of this set; here they are far more common.
# TRPML1 ag – human mucolipin-1 channel agonism. hit rate 0.12% among 410,000. Q9GZU1. TRPML1-expressing cells, Ca2+ dye fluorescence, FDSS. activation, % (no concentration beside the values); in the data active = activation above about 50%; inconclusive = mostly about 30% to 49%; also: 0% is about no effect
#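 Tet-induced TRPML1-DL cells, 1,500 per well, cultured overnight, were loaded with a no-wash Ca2+ dye for 45–90 min. Calcium fluorescence was recorded on the FDSS for 110 s after compound addition, before the EC80 agonist (4 uM 54-4) was added.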
# TRHR enhancer-1 – allosteric enhancers of human TRH receptor. TRHR cells, fluo-8 calcium fluorescence, EC20 TRH enhancement. enhancement, % at 2 µM. hit rate 0.66% among 360,000; in the data active = enhancement above about 30%; also: 0% is about no effect
#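 TRHR-expressing cells loaded with fluo-8 calcium dye were read kinetically (ex 480/em 530) during compound addition, then stimulated with an EC20 of TRH (10 nM final). Enhancement of the Gq-mediated intracellular calcium response was scored.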
# TRPML1 inh – blocks the human TRPML1 channel; Q9GZU1; TRPML1-inducible cells, Ca2+ dye fluorescence, FDSS; stronger effect = lower value; inhibition of EC80 agonist-evoked calcium signal; activity change, negative = inhibition, % (test concentration not listed); hit rate 0.02% among 390,000; in the data active = activity change below about -50%; inconclusive = between about -30% and that limit;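 also: stimulus is agonist 54-4 at its EC80 concentration; % is scaled to controls: 0 for no effect and ±100 for the full control effect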
#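 TRPML1-DL cells, Tet-induced overnight (~16 h, 37 °C) at 1,500 cells/well, were loaded with Ca8 no-wash dye plus quencher for 45-90 min at room temperature. Compounds were pinned during FDSS kinetic reading; agonist 54-4 at EC80 (4 uM final) then added.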
# TRHR agonist-1 – TRH receptor (human) agonism; TRHR cells, calcium flux fluo-8, FDSS agonist mode; activation, % at 2 µM; hit rate 0.18% among 360,000; AID 493084; in the data active = activation above about 30%; also: 0% is about no effect
#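 TRHR-expressing cells, plated overnight in medium with 10% serum, were loaded with fluo-8 calcium dye at room temperature. After a 10 s baseline, library compound was pin-added and calcium release was recorded kinetically (ex 480/em 530) as agonist response.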
# TSG101-PTAP inh – blocks PTAP/TSG101 interaction to inhibit HIV-1 budding; Q99816; Fluorescence polarization, FITC-PTAP peptide / Tsg101 binding; Potency, µM (highest dose often 115 µM), for inactives: at the highest dose activity change, negative = inhibition, hits mostly inhibitors; 340,000 tested, under 10 active; AID 493005; active = well fitted inhibition curve with a large enough effect in the main read-out, with a control signal flat, not every such curve was filed as active; inconclusive = small, poorly fitted or top-dose-only effect, or effect the other way, or a change in a side signal; inactive = no such curve, though single readings can be large or run the other way; also: potency is read from the fitted curve at half-maximal effect; % of control where 0% means no effect
# Target sequence (Q99816 whole entry, looked up): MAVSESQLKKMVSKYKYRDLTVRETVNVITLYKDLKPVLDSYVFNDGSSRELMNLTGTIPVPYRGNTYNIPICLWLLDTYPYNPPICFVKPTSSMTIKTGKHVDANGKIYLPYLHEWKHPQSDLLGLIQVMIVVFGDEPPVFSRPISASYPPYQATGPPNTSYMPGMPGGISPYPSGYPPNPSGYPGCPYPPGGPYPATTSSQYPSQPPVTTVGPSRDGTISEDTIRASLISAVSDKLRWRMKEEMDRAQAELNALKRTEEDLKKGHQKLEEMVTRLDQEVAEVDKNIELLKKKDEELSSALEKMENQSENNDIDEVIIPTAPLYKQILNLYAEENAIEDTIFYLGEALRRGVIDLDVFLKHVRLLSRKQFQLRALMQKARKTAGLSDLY
#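 FP read-out: FITC-PTAP peptide, 50 nM final, binding Tsg101 binding domain, 10 uM final; 20 min, r.t.; 10 mM HEPES pH 7.5, 0.15 M NaCl, 0.01% Tween 20, 3 mM EDTA, 0.1 mM TCEP.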
# TRHR enhancer-2 – human TRH receptor allosteric enhancement confirmation. shares compounds with TRHR enhancer-1. TRH receptor cell assay, enhancer confirmation qHTS. activity change, negative = inhibition, % at 46.1 µM. 970 tested, under 10 active. AID 493076;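 also: compound effect scored on response to added TRH at EC20 of 10 nM; 0% is about no effect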
# TRHR agonist-2 – confirmation of human TRH receptor agonists; shares compounds with TRHR enhancer-1; TRHR-expressing cells, agonist activation read-out; Potency, µM (titrated, usually from 46.1 µM), for the others: at the top dose activation, usual class: activators; hit rate 8% among 970; also: potency is read from the fitted curve at half-maximal effect; 0% is about no effect; nearly all actives have a fitted effect of over 75% in size
# * hit, by the source's call; ? = inconclusive; nt = no result shown. Unless noted, calls follow the shape of the dose curve; as a rule, active = well fitted curve in the direction sought with a large enough effect; inconclusive = small, poorly fitted or top-dose-only effect, or another doubt; inactive = no such curve, though single readings can be large; an effect the other way counts as inactive or inconclusive.
SMILES,TRPML1 ag,TRHR enhancer-1,TRPML1 inh,TRHR agonist-1,TSG101-PTAP inh,TRHR enhancer-2,TRHR agonist-2
CCCC(=O)NC1C2CC3CC(C2)CC1C3 (configuration not stated),1,51*,-9,1,-5%,-1,0%
C/C(=N\NC(=O)Nc1ccccc1)c1ccc2ccccc2c1,1,3,-5,-1,0%,nt,nt
COc1cccc(NC(=O)c2cc(=O)c3ccccc3o2)c1,1,2,24,0,-4%,nt,nt
N#Cc1nc(Nc2ccc(-c3ccccc3)cc2)nc(NC2CCCC2)n1,nt,1,nt,1,nt,nt,nt
COc1ccc(CNc2nc3ccccc3n2Cc2ccc(Cl)cc2)cc1OC,0,-9,-7,0,0%,nt,nt
CCN1C(=S)SC(=O)C1=C1C=C(C)OC(C)=C1,1,0,-20,1,-11%,nt,nt
Cn1c(C(=O)N2CCC(C(N)=O)CC2)cc2cc(Cl)ccc21,0,57*,11,0,-6%,1,2%
CN(C(=O)COC(=O)c1c2c(nc3ccccc13)/C(=C/c1cccc([N+](=O)[O-])c1)CCC2)C1CCS(=O)(=O)C1 (configuration not stated),1,3,-20,1,-1%,nt,nt
Cc1ccccc1N1CCN(c2ccc(NC(=O)C3CCCCC3C(=O)O)cc2)CC1 (configuration not stated),0,42*,11,1,-1%,-3,4%
CC1=CC(=C(C#N)c2nc3ccccc3s2)C=C(C)N1CC1CCCO1 (configuration not stated),26,5,-24,39*,?,?,18µM*
CC(=O)Nc1ccc2c(c1)nc(CCNC(=O)c1ccccc1)n2C,-1,42*,17,-1,-4%,14,-1%
CC1CCCC(NC(=O)C2c3ccccc3C(=O)N2Cc2cccs2)C1C (configuration not stated),2,44*,23,0,-5%,-14,1%
Nc1ccc(/C=C/C(=O)c2cccs2)cc1,22,-15,-4,52*,29%,?,21µM*
CN(C)/C=N/c1nc2nccc(-c3cccnc3)n2n1,1,-2,-8,0,0%,nt,nt
CCOC(=O)c1cc(C)sc1NC(=O)CSC1=NCCS1,4,56*,18,0,-7%,-5,6%
CCc1cc2ccc(C)c(C)c2nc1SCC(=O)Nc1cc(C)on1,-1,2,8,1,-2%,nt,nt
Brc1ccc[n+](CCC2CCCCC2)c1,0,nt,nt,nt,nt,nt,nt
COc1ccc(Cl)cc1S(=O)(=O)NC(C)C(=O)NCCCn1ccnc1 (configuration not stated),0,67*,2,1,-1%,-2,-1%
COc1ccccc1CNC(=O)C1CCCC1,0,-3,-4,0,-2%,nt,nt
C/C=C/c1ccc(OCCCCNCc2ccco2)c(OC)c1,0,69*,-19,0,-3%,?,?
Cc1cc2c(s1)c1cnn(Cc3ccc(F)c(C)c3)c(=O)c1n2C,nt,1,nt,-1,nt,nt,nt
O=[S+]([O-])(c1ccc2c(c1)OCCO2)N1CCN([S+](=O)([O-])c2ccc(F)cc2Cl)CC1,nt,-1,nt,0,nt,nt,nt
CC(C)=CCC/C(C)=C/CC/C(C)=C/CCC1(C)CCc2cc(O)ccc2O1 (configuration not stated),0,nt,nt,nt,nt,nt,nt
CCc1ccccc1NC(=O)NC1CCCCC1,0,48*,-3,0,-1%,-3,0%
CCOc1ccc(Nc2oc(-c3ccc(Cl)cc3)nc2C#N)cc1,0,0,-5,0,0%,nt,nt
CC(=O)Nc1ccc(SC[C@H](Cc2ccccc2)N2CC[C@@H](N)CCC2=O)cc1,0,nt,nt,nt,nt,nt,nt
CCOC(=O)c1nnn(-c2nonc2N)c1CSc1nnc(N)s1,0,52*,6,0,-1%,-1,1%
CN(C)C(=O)COc1ccccc1C(=O)OCC(=O)N(CCC#N)c1ccccc1,-1,nt,nt,nt,nt,nt,nt
O=C(O)c1ccc(S(=O)(=O)N2CCSCC2)cc1,0,51*,-11,0,0%,-3,0%
